The list is not random: actives were taken first. Their share in the collection is about 8%.
KB-V1 MDR tox = kills drug-selected multidrug resistant KB-V1 cells; KB-V1 MDR cells viability, CellTiter-Glo, 72 h; AID 1347076; Potency, µM (series often up to 46.1 µM), most hits filed as cytotoxic; actives 3.4% (n = 400,000); note: % is set by controls: 0 for no effect and ±100 for the full control effect; nearly all actives have a fitted effect of over 60% in size
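KB-V1, DMEM (no phenol red) + 10% FBS; cpd pin-transferred, titration series; 72 h, 37 degrees C; CellTiter-Glo, luminescence. Data normalized, curve-fit.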
KB-3-1 cytotox = KB-3-1 parental cell cytotoxicity | KB-3-1 viability, CellTiter-Glo ATP luminescence, 72 h | Potency, µM (series often up to 46.1 µM), actives largely listed as cytotoxic | actives 1.4% (n = 400,000); note: % is set by controls: 0 for no effect and ±100 for the full control effect; nearly all actives have a fitted effect of over 60% in size
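Cells are dispensed, compounds pinned in, plates held at 37 °C for 72 h, then CellTiter-Glo is added and luminescence read after 10 minutes. Cell line: parental KB-3-1 in phenol-red-free DMEM, 10% FBS.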
HT1080-NT tox = kills 2HG-producing HT-1080-NT fibrosarcoma cells | HT-1080-NT fibrosarcoma viability, CellTiter-Glo ATP luminescence, 48 h | Potency, µM (highest dose often 46.1 µM), for inactives: at the highest dose activity, negative = less viability, actives largely listed as cytotoxic | actives 1.6% (n = 360,000);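 note: NT is the 2HG producing partner of a matched IDH1 knockdown line; 0% = DMSO-treated cells and -100% = media-only wells without cells; nearly all actives have a fitted effect of over 55% in size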
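Read-out is CellTiter-Glo luminescence after 10 minutes at room temperature, following 48 hours' compound treatment of HT-1080-NT cells (750 cells/well, RPMI, 5% FBS, 37 degrees C).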
SW480 rereplic = inducers of DNA re-replication in SW480 colon cancer cells | SW480 DNA re-replication, Hoechst DNA content imaging, 48 h | Potency, µM (highest dose often 46.1 µM), without a hit: at the top dose re-replication activation, hits mostly activators | actives 1.8% (n = 340,000) | AID 624297; note: % of control where 0% means no effect; nearly all actives have a fitted effect of over 55% in size
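Image-based read-out: total Hoechst fluorescence of nuclei (405 nm excitation, 500-530 nm emission), with hits raising the fraction of high-intensity nuclei. SW480 colon cells incubated 48 hr with compounds at 37 C.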
HT1080 IDH1KD tx = kills HT-1080 cells with IDH1 knockdown | HT-1080 IDH1 knockdown viability, ATP luminescence, 48 h | Potency, µM (top dose mostly 46.1 µM), without a hit: at the top dose activity, negative = toxicity, usual class: cytotoxic | actives 2% (n = 360,000);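 note: 0% = DMSO wells and -100% = cell-free medium wells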
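Using the IDH1-knockdown HT-1080 line run in the same batch and compound series as the NT line, viability after 48 h at 37 °C was determined by CellTiter-Glo luminescence and expressed as % activity.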
MCF10A rereplic = inducers of DNA re-replication in MCF 10A breast cells | actives 2.9% (n = 350,000) | AID 624296 | MCF 10A DNA re-replication, Hoechst nuclear intensity, 48 h | Potency, µM (titrated, usually from 46.1 µM), for inactives: top-dose activity, positive = re-replication, most hits filed as activators; note: % of control where 0% means no effect; nearly all actives have a fitted effect of over 50% in size
Starred values were filed as active, the others as inactive; i = inactive; ? = inconclusive; . = no result shown; [ ] = remark or other dose. Calls come from the whole dose curve; as a rule, active = well fitted curve in the direction sought with a large enough effect; inconclusive = small, poorly fitted or top-dose-only effect, or another doubt; inactive = no such curve, though single readings can be large; an effect the other way counts as inactive or inconclusive. Potency is the fitted concentration of half-maximal effect.

SMILES	KB-V1 MDR tox	KB-3-1 cytotox	HT1080-NT tox	SW480 rereplic	HT1080 IDH1KD tx	MCF10A rereplic
COc1ccc(-c2ccc(SCC(=O)N3CC(=O)Nc4ccccc43)nn2)cc1	i	i	12%	-23%	15%	3%
CCn1c(SCC(=O)NCc2ccccc2)nc2nc3c(cc2c1=O)CCCC3	i	i	-12%	0%	-15%	10%
O=C(Nc1ccccc1N1CCCCC1)c1ccc([N+](=O)[O-])o1	?	?	0%	?	2%	?
Cc1ccc(C(=O)c2sc3c(c2N)c(=O)[nH]c(=O)n3CCc2ccccc2)cc1	?	i	9%	?	5%	9.2µM*
CCOC(=O)c1c(C)[nH]c(C(=O)CSc2nc(C)cc(C)n2)c1C	?	i	5%	1%	-3%	6%
Cc1ccc2oc(C(=O)Nc3cccc(Cl)c3)cc(=O)c2c1	i	i	.	.	.	.
O=[N+]([O-])c1ccc(NC(=S)N2CCc3ccccc3C2)cc1	23µM*	i	-4%	-66%	7%	8%
CCCCOc1ccc(CC(=O)NOC)cc1	i	i	.	.	.	.
NC1=NC(=O)/C(=C/c2cn(CCC(=O)O)nc2-c2ccc(Cl)cc2)S1	i	i	-12%	10%	0%	13%
CCc1nc(SCC(=O)N2CC(=O)Nc3ccccc32)c2c(C)c(C)sc2n1	i	i	2%	18%	8%	17%
Cc1ccc(-n2nc3ccc(NC(=O)/C=C/c4ccco4)cc3n2)cc1	?	i	4%	?	0%	12µM*
O=C(CNC(=O)c1cccc(S(=O)(=O)N2CCc3ccccc32)c1)Nc1ccccc1Br	9.2µM*	i	-7%	6%	-13%	11%
CC(=O)NC(Cc1ccc([N+](=O)[O-])cc1)C(=O)NCC(N)C(=O)c1ccccc1 (configuration not stated)	.	.	-2%	.	-3%	.
Brc1ccccc1-c1nnc(SCc2nc3ccccc3s2)o1	i	i	-17%	10%	-7%	9.2µM*
COc1ccc(-c2nnc(SCc3c(C)noc3C)n2N)cc1OC	7.3µM*	i	1%	-1%	-3%	15%
CSc1ccc(/C=N/NC(=O)c2ccccc2Cl)cc1	?	?	?	?	?	23µM*
N#CCSc1nnc(COc2cccc3ccccc23)n1-c1cccc(Cl)c1	?	i	?	1%	?	?
COc1cccc(-c2nc(NC(C)(C)C)c3ccccc3n2)c1O	23µM*	?	?	0%	?	?
COCc1c(C(=O)N2CCN(Cc3ccc4c(c3)OCO4)CC2)oc2ccccc12	i	?	-2%[9.24 µM]	?	-1%	4%
Cc1ccc(-n2ncc(C(=O)NCC3CCN(C4CCCC4)C3)c2C2CCN(C(=O)OC(C)(C)C)CC2)cc1 (configuration not stated)	i	?	23µM*	?	?	16%
COc1cc(/C=C/C(=O)c2ccc3c(c2)OCO3)cc(Cl)c1O	i	i	?	?	23µM*	9.2µM*
CCCn1c(=S)[nH]c2cc(C(=O)N3CCc4ccccc43)ccc2c1=O	2.3µM*	?	0%	-8%	-11%	?
OC[C@@H]1CN(Cc2ccc(F)cc2)C[C@H](n2cnc3c(Nc4ccccc4)ncnc32)O1	i	i	12%	.	8%	.
CCN(CC)CCN1C(=O)/C(=C\c2ccc(Cl)c([N+](=O)[O-])c2)SC1=Nc1ccc(OC)cc1	i	?	2.6µM*	3.7µM*	3.3µM*	?
O=C(CSc1nc2ccc(Nc3nc(N4CCOCC4)nc(N4CCOCC4)n3)cc2s1)Nc1ccccc1Cl	?	?	?	?	-28%	18µM*
SMILES	KB-V1 MDR tox	KB-3-1 cytotox	HT1080-NT tox	SW480 rereplic	HT1080 IDH1KD tx	MCF10A rereplic
O=C(/C=C/c1cccc(C(F)(F)F)c1)Nc1cccc(C(F)(F)F)c1	?	?	11µM*	-1%	7.9µM*	12%
CCN1CCN(c2ccc(NC(=O)c3ccccc3F)cc2Cl)CC1	i	?	0%	3%	0%	?
COCc1cc(=O)[nH]c(/N=C(\N)Nc2ccc(Oc3ccccc3)cc2)n1	18µM*	i	-15%	-4%	3%	1%
COc1cc2c(=O)c(S(=O)(=O)c3ccc(F)cc3)cn(Cc3ccccc3C)c2cc1OC	i	i	.	.	.	.
O=C(CCCOc1ccc(Cl)cc1Cl)N/N=C/c1ccccc1O	i	i	?	?	?	?
COc1ccccc1C(=O)NC(CCSC)C(=O)NCC(c1ccco1)N(C)C (configuration not stated)	18µM*	i	-1%	4%	-1%	0%
COc1cc(NC(=O)NCCn2nnc3cc(S(=O)(=O)N(C)C)ccc32)cc(OC)c1	i	i	.	.	.	.
Cc1nn(-c2ccccc2)c(C)c1/C=N/NC(=O)c1cc(-c2ccc(Cl)s2)[nH]n1	12µM*	2.9µM*	0.63µM*	5.2µM*	0.89µM*	3.7µM*
Cc1nc(SCC(=O)Nc2ccc(F)cc2)c(C#N)c(C)c1CC(=O)c1ccc(Br)cc1	?	16µM*	-14%	?	-11%	16µM*
Cc1ccc(O)c(CP(=O)(c2ccccc2)c2ccccc2)c1	?	i	3%	4%	4%	8%
O=C(NC1CCCC1)c1cnn2c(C(F)(F)F)cc(-c3ccco3)nc12	5.2µM*	i	3%	0%	?	?
O=C(NC(c1ccc(-c2ccccc2)cc1)c1cnccn1)C1CCN(CCOc2ccc(F)cc2)CC1 (configuration not stated)	i	?	?	.	16µM*	.
CN(C)c1ccc(C2CNC(c3ccc(Cl)c([N+](=O)[O-])c3)c3[nH]c4ccccc4c32)cc1 (configuration not stated)	i	?	-7%	15µM*	-23%	4.1µM*
O=C(c1ccco1)N(CCC(c1ccccc1)c1ccco1)Cc1ccco1 (configuration not stated)	13µM*	i	5%	3%	9%	?
CSc1nc(Cl)c(Cc2ccc(OC(C)C)cc2)c(N2CCOCC2)n1	?	9.2µM*	-27%	-1%	?	24%
CCOC(=O)c1cccc(NC(=O)COc2ccc([N+](=O)[O-])cc2)c1	23µM*	i	5%	-2%	5%	8%
Cc1cc(C)cc(NC(=O)CSCc2cc(=O)c3cc(Cl)ccc3[nH]2)c1	i	i	.	.	.	.
CCCC(C(=O)NC1CCCC1)N(CC1CCCO1)C(=O)c1snc(C(N)=O)c1N (configuration not stated)	4.1µM*	i	-4%	-1%	-5%	1%
Cc1ccc(S(=O)(=O)Nc2ccc(N3CCOCC3)cc2)cc1C	i	i	-1%	-3%	2%	0%
Cc1cc(C)c(C#N)c(SCC(=O)C2CC2)n1	i	i	-8%	21µM*	11%	?
